# According to PMC11006913:
# Columns and labels:
# Assay in all cases: PBM; 200 nM protein, PBS
# Details in all cases: dsDNA, one strand shown
# HESX1 [1] = biological target: HESX1 (Homo sapiens, UniProt Q9UBX0 95-180, R165K)
# HOXB4 [2] = biological target: HOXB4 (Homo sapiens, UniProt P17483 148-234)
# SHOX [3] = biological target: SHOX (Homo sapiens, UniProt O15266 103-189)
# HESX1 [4] = biological target: HESX1 (Homo sapiens, UniProt Q9UBX0 95-180)
# HOXA4 = HOXA4 (Homo sapiens, UniProt Q00056 201-287, R217L)
# Chain of HOXA4 (Q00056 201-287 R217L): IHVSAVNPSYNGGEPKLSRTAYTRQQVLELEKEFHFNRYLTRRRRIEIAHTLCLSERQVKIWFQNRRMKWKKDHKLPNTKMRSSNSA
# HOXB4 [5] = biological target: HOXB4 (Homo sapiens, UniProt P17483 148-234, V174I)
# Chain of HOXB4 (Homo sapiens, UniProt P17483 148-234, V174I) (P17483 148-234 V174I): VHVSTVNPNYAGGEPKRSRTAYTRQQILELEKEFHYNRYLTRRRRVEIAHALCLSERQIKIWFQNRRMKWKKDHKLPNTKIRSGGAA
# MSX2 [6] = biological target: MSX2 (Homo sapiens, UniProt P35548 130-214, R199I)
# Chain of MSX2 (Homo sapiens, UniProt P35548 130-214, R199I) (P35548 130-214 R199I): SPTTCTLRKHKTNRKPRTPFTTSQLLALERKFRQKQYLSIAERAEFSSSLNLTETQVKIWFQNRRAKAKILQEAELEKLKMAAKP
# ALX3 [7] = biological target: ALX3 (Homo sapiens, UniProt O95076 139-225, N203Q)
# Chain of ALX3 (Homo sapiens, UniProt O95076 139-225, N203Q) (O95076 139-225 N203Q): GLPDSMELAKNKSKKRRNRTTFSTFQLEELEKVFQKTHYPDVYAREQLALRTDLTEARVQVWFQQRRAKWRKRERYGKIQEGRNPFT
# SHOX [8] = biological target: SHOX (Homo sapiens, UniProt O15266 103-189, R173C)
# Chain of SHOX (Homo sapiens, UniProt O15266 103-189, R173C) (O15266 103-189 R173C): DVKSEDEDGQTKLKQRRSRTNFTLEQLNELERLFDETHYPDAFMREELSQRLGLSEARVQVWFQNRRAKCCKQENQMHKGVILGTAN
# ALX3 [9] = biological target: ALX3 (Homo sapiens, UniProt O95076 139-225)
# Chain of ALX3 (Homo sapiens, UniProt O95076 139-225) (O95076 139-225): as the sequence (O95076 139-225 N203Q) above, with Q65N counted along it
# PROP1 [10] = biological target: PROP1 (Homo sapiens, UniProt O75360 56-141)
# Chain of PROP1 (Homo sapiens, UniProt O75360 56-141) (O75360 56-141): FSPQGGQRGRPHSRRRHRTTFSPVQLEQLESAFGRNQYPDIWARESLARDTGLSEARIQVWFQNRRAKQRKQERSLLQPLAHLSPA
# HESX1 [11] = biological target: HESX1 (Homo sapiens, UniProt Q9UBX0 95-180, R109Q)
# Chain of HESX1 (Homo sapiens, UniProt Q9UBX0 95-180, R109Q) (Q9UBX0 95-180 R109Q): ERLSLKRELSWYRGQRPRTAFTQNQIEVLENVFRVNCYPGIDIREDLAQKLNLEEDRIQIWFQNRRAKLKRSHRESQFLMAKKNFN
# PROP1 [12] = biological target: PROP1 (Homo sapiens, UniProt O75360 56-141, R99H)
# Chain of PROP1 (Homo sapiens, UniProt O75360 56-141, R99H) (O75360 56-141 R99H): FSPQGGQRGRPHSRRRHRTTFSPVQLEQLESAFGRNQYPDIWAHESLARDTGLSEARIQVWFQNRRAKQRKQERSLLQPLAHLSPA
# ALX3 [13] = biological target: ALX3 (Homo sapiens, UniProt O95076 139-225, L168Q)
# Chain of ALX3 (Homo sapiens, UniProt O95076 139-225, L168Q) (O95076 139-225 L168Q): as the sequence (O95076 139-225 N203Q) above, with L30Q, Q65N counted along it
# HESX1 [14] = biological target: HESX1 (Homo sapiens, UniProt Q9UBX0 95-180, P111T)
# Chain of HESX1 (Homo sapiens, UniProt Q9UBX0 95-180, P111T) (Q9UBX0 95-180 P111T): as the sequence (Q9UBX0 95-180 R109Q) above, with Q15R, P17T counted along it
# ALX3 [15] = biological target: ALX3 (Homo sapiens, UniProt O95076 139-225, L168V)
# Chain of ALX3 (Homo sapiens, UniProt O95076 139-225, L168V) (O95076 139-225 L168V): as the sequence (O95076 139-225 N203Q) above, with L30V, Q65N counted along it
# PROP1 [16] = biological target: PROP1 (Homo sapiens, UniProt O75360 56-141, F88S)
# Chain of PROP1 (Homo sapiens, UniProt O75360 56-141, F88S) (O75360 56-141 F88S): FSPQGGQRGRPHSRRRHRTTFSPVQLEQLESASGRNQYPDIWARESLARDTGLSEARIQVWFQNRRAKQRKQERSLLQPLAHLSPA
# MSX2 [17] = biological target: MSX2 (Homo sapiens, UniProt P35548 130-214, F161Y)
# Chain of MSX2 (Homo sapiens, UniProt P35548 130-214, F161Y) (P35548 130-214 F161Y): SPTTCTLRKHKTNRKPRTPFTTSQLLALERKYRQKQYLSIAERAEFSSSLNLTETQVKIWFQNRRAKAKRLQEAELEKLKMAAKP
# HESX1 [18] = biological target: HESX1 (Homo sapiens, UniProt Q9UBX0 95-180, F115L)
# Chain of HESX1 (Homo sapiens, UniProt Q9UBX0 95-180, F115L) (Q9UBX0 95-180 F115L): as the sequence (Q9UBX0 95-180 R109Q) above, with Q15R, F21L counted along it
# ALX3 [19] = biological target: ALX3 (Homo sapiens, UniProt O95076 139-225, N203S)
# Chain of ALX3 (Homo sapiens, UniProt O95076 139-225, N203S) (O95076 139-225 N203S): as the sequence (O95076 139-225 N203Q) above, with Q65S counted along it
# Chain of HESX1 (Homo sapiens, UniProt Q9UBX0 95-180, R165K) (Q9UBX0 95-180 R165K): as the sequence (Q9UBX0 95-180 R109Q) above, with Q15R, R71K counted along it
# Chain of HESX1 (Homo sapiens, UniProt Q9UBX0 95-180) (Q9UBX0 95-180): as the sequence (Q9UBX0 95-180 R109Q) above, with Q15R counted along it
# Chain of HOXB4 (Homo sapiens, UniProt P17483 148-234) (P17483 148-234): as the sequence (P17483 148-234 V174I) above, with I27V counted along it
# Chain of SHOX (Homo sapiens, UniProt O15266 103-189) (O15266 103-189): as the sequence (O15266 103-189 R173C) above, with C71R counted along it
Sequence,binding signal (HESX1 [1]),binding signal (HOXB4 [2]),binding signal (SHOX [3]),binding signal (HESX1 [4]),binding signal (HOXA4),binding signal (HOXB4 [5]),binding signal (MSX2 [6]),binding signal (ALX3 [7]),binding signal (SHOX [8]),binding signal (ALX3 [9]),binding signal (PROP1 [10]),binding signal (HESX1 [11]),binding signal (PROP1 [12]),binding signal (ALX3 [13]),binding signal (HESX1 [14]),binding signal (ALX3 [15]),binding signal (PROP1 [16]),binding signal (MSX2 [17]),binding signal (HESX1 [18]),binding signal (ALX3 [19])
GTCAATTA,"13.1 upbm affinity estimate (log intensity, higher = more binding, comparable within an allelic series)","13.3 upbm affinity estimate (log intensity, higher = more binding, comparable within an allelic series)","12.4 upbm affinity estimate (log intensity, higher = more binding, comparable within an allelic series)","13.1 upbm affinity estimate (log intensity, higher = more binding, comparable within an allelic series)","12.1 upbm affinity estimate (log intensity, higher = more binding, comparable within an allelic series)","13.9 upbm affinity estimate (log intensity, higher = more binding, comparable within an allelic series)","12.6 upbm affinity estimate (log intensity, higher = more binding, comparable within an allelic series)","8.23 upbm affinity estimate (log intensity, higher = more binding, comparable within an allelic series)","9.5 upbm affinity estimate (log intensity, higher = more binding, comparable within an allelic series)","12.5 upbm affinity estimate (log intensity, higher = more binding, comparable within an allelic series)","11.4 upbm affinity estimate (log intensity, higher = more binding, comparable within an allelic series)","9.32 upbm affinity estimate (log intensity, higher = more binding, comparable within an allelic series)","11.8 upbm affinity estimate (log intensity, higher = more binding, comparable within an allelic series)","10.7 upbm affinity estimate (log intensity, higher = more binding, comparable within an allelic series)","11.6 upbm affinity estimate (log intensity, higher = more binding, comparable within an allelic series)","10.1 upbm affinity estimate (log intensity, higher = more binding, comparable within an allelic series)","7.62 upbm affinity estimate (log intensity, higher = more binding, comparable within an allelic series)","13.4 upbm affinity estimate (log intensity, higher = more binding, comparable within an allelic series)","7.69 upbm affinity estimate (log intensity, higher = more binding, comparable within an allelic series)","8.41 upbm affinity estimate (log intensity, higher = more binding, comparable within an allelic series)"
CTAATTGA,"13.2 upbm affinity estimate (log intensity, higher = more binding, comparable within an allelic series)","13.3 upbm affinity estimate (log intensity, higher = more binding, comparable within an allelic series)","12.6 upbm affinity estimate (log intensity, higher = more binding, comparable within an allelic series)","13.2 upbm affinity estimate (log intensity, higher = more binding, comparable within an allelic series)","12 upbm affinity estimate (log intensity, higher = more binding, comparable within an allelic series)","14 upbm affinity estimate (log intensity, higher = more binding, comparable within an allelic series)","12.8 upbm affinity estimate (log intensity, higher = more binding, comparable within an allelic series)","8.21 upbm affinity estimate (log intensity, higher = more binding, comparable within an allelic series)","9.97 upbm affinity estimate (log intensity, higher = more binding, comparable within an allelic series)","12.7 upbm affinity estimate (log intensity, higher = more binding, comparable within an allelic series)","11.8 upbm affinity estimate (log intensity, higher = more binding, comparable within an allelic series)","9.83 upbm affinity estimate (log intensity, higher = more binding, comparable within an allelic series)","12.1 upbm affinity estimate (log intensity, higher = more binding, comparable within an allelic series)","10.8 upbm affinity estimate (log intensity, higher = more binding, comparable within an allelic series)","11.8 upbm affinity estimate (log intensity, higher = more binding, comparable within an allelic series)","10.2 upbm affinity estimate (log intensity, higher = more binding, comparable within an allelic series)","7.7 upbm affinity estimate (log intensity, higher = more binding, comparable within an allelic series)","13.5 upbm affinity estimate (log intensity, higher = more binding, comparable within an allelic series)","7.77 upbm affinity estimate (log intensity, higher = more binding, comparable within an allelic series)","8.38 upbm affinity estimate (log intensity, higher = more binding, comparable within an allelic series)"
CCCTACGG,"6.51 upbm affinity estimate (log intensity, higher = more binding, comparable within an allelic series)","7.88 upbm affinity estimate (log intensity, higher = more binding, comparable within an allelic series)",,"6.45 upbm affinity estimate (log intensity, higher = more binding, comparable within an allelic series)","9.8 upbm affinity estimate (log intensity, higher = more binding, comparable within an allelic series)","7.93 upbm affinity estimate (log intensity, higher = more binding, comparable within an allelic series)",,,,,,"6.54 upbm affinity estimate (log intensity, higher = more binding, comparable within an allelic series)",,,"6.48 upbm affinity estimate (log intensity, higher = more binding, comparable within an allelic series)",,,,"6.43 upbm affinity estimate (log intensity, higher = more binding, comparable within an allelic series)",
ACAATTAA,"12.1 upbm affinity estimate (log intensity, higher = more binding, comparable within an allelic series)","13 upbm affinity estimate (log intensity, higher = more binding, comparable within an allelic series)","11.6 upbm affinity estimate (log intensity, higher = more binding, comparable within an allelic series)","12.2 upbm affinity estimate (log intensity, higher = more binding, comparable within an allelic series)","12 upbm affinity estimate (log intensity, higher = more binding, comparable within an allelic series)","13.7 upbm affinity estimate (log intensity, higher = more binding, comparable within an allelic series)","12.8 upbm affinity estimate (log intensity, higher = more binding, comparable within an allelic series)","8.46 upbm affinity estimate (log intensity, higher = more binding, comparable within an allelic series)","9.44 upbm affinity estimate (log intensity, higher = more binding, comparable within an allelic series)","12.3 upbm affinity estimate (log intensity, higher = more binding, comparable within an allelic series)","11.2 upbm affinity estimate (log intensity, higher = more binding, comparable within an allelic series)","8.86 upbm affinity estimate (log intensity, higher = more binding, comparable within an allelic series)","11.1 upbm affinity estimate (log intensity, higher = more binding, comparable within an allelic series)","10.4 upbm affinity estimate (log intensity, higher = more binding, comparable within an allelic series)","10.8 upbm affinity estimate (log intensity, higher = more binding, comparable within an allelic series)","9.93 upbm affinity estimate (log intensity, higher = more binding, comparable within an allelic series)","7.71 upbm affinity estimate (log intensity, higher = more binding, comparable within an allelic series)","13.4 upbm affinity estimate (log intensity, higher = more binding, comparable within an allelic series)","7.77 upbm affinity estimate (log intensity, higher = more binding, comparable within an allelic series)","8.59 upbm affinity estimate (log intensity, higher = more binding, comparable within an allelic series)"
